Experimental data from PubChem BioAssay AID1159580 (chemical genetic matrix, 2015).
Among all 5,500 compounds or so, about 2,000 (36%) were called active. Inconclusive results (about 18%) are left out. Rule as the data show it: active = normalized growth mostly below about 0.91 (no sharp cut-off); inconclusive = no clear call, values can overlap the other calls; inactive = mostly above about 0.92. This is one part of the list.

Test: chemical genetic growth profiling, strain panel (AID 1159580);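 also: tested at 20 µM; growth read once vehicle control cultures reached saturation at 30 °C; 1 = growth at the plate median or of vehicle wells; lower values mean less growth of the strain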
Settings: growth OD

Measured: normalized growth

COc1cc(C(=O)N2CCOCC2)cc(OC)c1OC
active: S. cerevisiae deletion strains, locus YKL085W, strain MDH1 (second series), hits give low values 0.353 | S. cerevisiae deletion strains, locus YKL085W, strain MDH1, hits give low values 0.353 | S. cerevisiae deletion strains, locus YKR001C, strain vps1, hits give low values 0.127 | S. cerevisiae deletion strains, locus YLR102C, strain apc9, hits give low values 0.102 | S. cerevisiae deletion strains, locus YLR268W, strain sec22, hits give low values 0.0891 | S. cerevisiae deletion strains, locus YLR371W, strain rom2, hits give low values 0.0857 | S. cerevisiae deletion strains, locus YLR418C, strain cdc73, hits give low values 0.102 | S. cerevisiae deletion strains, locus YML032C, strain rad52, hits give low values 0.845 | S. cerevisiae deletion strains, locus YML124C, strain tub3, hits give low values 0.158 | S. cerevisiae deletion strains, locus YMR078C, strain ctf18, hits give low values 0.205 | S. cerevisiae deletion strains, locus YMR223W, strain ubp8, hits give low values 0.0851 | S. cerevisiae deletion strains, locus YNL250W, strain rad50, hits give low values 0.531 | S. cerevisiae deletion strains, locus YNL271C, strain bni1, hits give low values 0.214 | S. cerevisiae deletion strains, locus YNL298W, strain CLA4, hits give low values 0.456 | S. cerevisiae deletion strains, locus YNL307C, strain MCK1, hits give low values 0.0679 | S. cerevisiae deletion strains, locus YOL147C, strain pex11, hits give low values 0.829 | S. cerevisiae deletion strains, locus YOR136W, strain idh2, hits give low values 0.0963 | S. cerevisiae deletion strains, locus YOR184W, strain ser1, hits give low values 0.0727 | S. cerevisiae deletion strains, locus YOR316C, strain cot1, hits give low values 0.0956 | S. cerevisiae deletion strains, locus YPR119W, strain clb2, hits give low values 0.143 | S. cerevisiae deletion strains, locus YPR163C, strain tif3, hits give low values 0.0748 | S. cerevisiae deletion strains, locus YPR167C, strain met16, hits give low values 0.0923 | S. cerevisiae deletion strains, strain wtn01, hits give low values 0.0623
inactive: S. cerevisiae deletion strains, locus YJR075W, strain HOC1, hits give low values 1 | S. cerevisiae deletion strains, locus YKL009W, strain mrt4, hits give low values 0.926 | S. cerevisiae deletion strains, locus YKL068W, hits give low values 0.988 | S. cerevisiae deletion strains, locus YKL160W, strain elf1, hits give low values 1 | S. cerevisiae deletion strains, locus YKL190W, strain CNB1, hits give low values 1.01 | S. cerevisiae deletion strains, locus YKR026C, strain gcn3, hits give low values 0.975 | S. cerevisiae deletion strains, locus YKR091W, strain srl3, hits give low values 0.977 | S. cerevisiae deletion strains, locus YLL001W, strain dnm1, hits give low values 0.987 | S. cerevisiae deletion strains, locus YLL026W, hits give low values 0.984 | S. cerevisiae deletion strains, locus YLL041C, strain sdh2, hits give low values 0.981 | S. cerevisiae deletion strains, locus YLR027C, strain aat2, hits give low values 1.01 | S. cerevisiae deletion strains, locus YLR039C, strain RIC1, hits give low values 1.04 | S. cerevisiae deletion strains, locus YLR058C, strain SHM2, hits give low values 1.01 | S. cerevisiae deletion strains, locus YLR113W, strain HOG1, hits give low values 0.999 | S. cerevisiae deletion strains, locus YLR221C, strain rsa3, hits give low values 0.968 | S. cerevisiae deletion strains, locus YLR258W, strain gsy2, hits give low values 1.01 | S. cerevisiae deletion strains, locus YLR262C, strain YPT6 (second series), hits give low values 1.02 | S. cerevisiae deletion strains, locus YLR262C, strain YPT6, hits give low values 1.06 | S. cerevisiae deletion strains, locus YLR320W, strain mms22, hits give low values 0.982 | S. cerevisiae deletion strains, locus YLR330W, strain CHS5, hits give low values 1 | S. cerevisiae deletion strains, locus YLR342W, strain FKS1 (second series), hits give low values 1.06 | S. cerevisiae deletion strains, locus YLR342W, strain FKS1, hits give low values 0.967 | S. cerevisiae deletion strains, locus YLR357W, strain rsc2, hits give low values 0.998 | S. cerevisiae deletion strains, locus YLR370C, strain arc18, hits give low values 1 | S. cerevisiae deletion strains, locus YLR384C, strain iki3, hits give low values 0.984 | S. cerevisiae deletion strains, locus YML016C, strain PPZ1, hits give low values 1.01 | S. cerevisiae deletion strains, locus YML120C, strain ndi1, hits give low values 0.985 | S. cerevisiae deletion strains, locus YMR058W, strain fet3, hits give low values 0.987 | S. cerevisiae deletion strains, locus YMR125W, strain sto1, hits give low values 0.993 | S. cerevisiae deletion strains, locus YMR129W, hits give low values 0.982 | S. cerevisiae deletion strains, locus YMR205C, strain PFK2, hits give low values 0.982 | S. cerevisiae deletion strains, locus YMR231W, strain pep5, hits give low values 0.975 | S. cerevisiae deletion strains, locus YMR263W, strain SAP30, hits give low values 1 | S. cerevisiae deletion strains, locus YMR307W, strain GAS1, hits give low values 1.06 | S. cerevisiae deletion strains, locus YNL067W, strain RPL9B, hits give low values 1 | S. cerevisiae deletion strains, locus YNL071W, strain lat1, hits give low values 0.987 | S. cerevisiae deletion strains, locus YNL128W, strain TEP1, hits give low values 1 | S. cerevisiae deletion strains, locus YNL153C, strain GIM3, hits give low values 0.997 | S. cerevisiae deletion strains, locus YNL183C, strain NPR1, hits give low values 0.967 | S. cerevisiae deletion strains, locus YNL209W, strain ssb2, hits give low values 0.981 | S. cerevisiae deletion strains, locus YNL233W, strain BNI4, hits give low values 0.992 | S. cerevisiae deletion strains, locus YNL248C, strain rpa49, hits give low values 0.991 | S. cerevisiae deletion strains, locus YNL322C, strain KRE1 (second series), hits give low values 0.975 | S. cerevisiae deletion strains, locus YNL322C, strain KRE1, hits give low values 1.01 | S. cerevisiae deletion strains, locus YNR049C, strain mso1, hits give low values 0.971 | S. cerevisiae deletion strains, locus YNR052C, strain pop2, hits give low values 1.04 | S. cerevisiae deletion strains, locus YOL006C, strain TOP1, hits give low values 1.05 | S. cerevisiae deletion strains, locus YOR001W, strain rrp6, hits give low values 0.967 | S. cerevisiae deletion strains, locus YOR061W, strain CKA2, hits give low values 1.01 | S. cerevisiae deletion strains, locus YOR069W, strain VPS5, hits give low values 1.01 | S. cerevisiae deletion strains, locus YOR070C, strain gyp1, hits give low values 0.982 | S. cerevisiae deletion strains, locus YOR080W, strain dia2, hits give low values 0.979 | S. cerevisiae deletion strains, locus YOR083W, strain WHI5, hits give low values 1.01 | S. cerevisiae deletion strains, locus YOR106W, strain vam3, hits give low values 1.01 | S. cerevisiae deletion strains, locus YOR144C, strain elg1, hits give low values 1.01 | S. cerevisiae deletion strains, locus YOR231W, strain MKK1, hits give low values 1.01 | S. cerevisiae deletion strains, locus YOR265W, strain rbl2, hits give low values 1 | S. cerevisiae deletion strains, locus YOR270C, strain vph1, hits give low values 0.978 | S. cerevisiae deletion strains, locus YOR290C, strain snf2, hits give low values 1.01 | S. cerevisiae deletion strains, locus YPL051W, strain arl3, hits give low values 0.993 | S. cerevisiae deletion strains, locus YPL055C, strain LGE1, hits give low values 1 | S. cerevisiae deletion strains, locus YPL078C, strain atp4, hits give low values 0.982 | S. cerevisiae deletion strains, locus YPL106C, strain sse1, hits give low values 0.998 | S. cerevisiae deletion strains, locus YPL240C, strain hsp82, hits give low values 1 | S. cerevisiae deletion strains, locus YPL241C, strain CIN2, hits give low values 1.01 | S. cerevisiae deletion strains, locus YPL256C, strain CLN2, hits give low values 1.07 | S. cerevisiae deletion strains, locus YPR141C, strain kar3, hits give low values 1.03 | S. cerevisiae strains, strain wild type, hits give low values 1.01
